The values that follow come from PubChem BioAssay (Tox21).

Each structure is given as a SMILES string. “And” between values parts separate entries of the source, which are not always exact repeats. Equal values may be shown once. Values without a mark were called inactive. Results filed as inconclusive are left out. The source made the active and inactive calls. Unless noted, the call rests on the fitted dose curve; in most records, active means well fitted curve in the direction sought with a large enough effect in the repeat runs; inconclusive means weak or mixed curves; inactive means no such curve, though single readings can be large; an effect the other way counts as inactive or inconclusive.

Test [1] can be described thus: qHTS assay to test for compound auto fluorescence at 535 nm (green) in HEK293 cells (AID 720680). Further: potency means the concentration at half of the fitted maximal effect.
Test [2] is described as follows: qHTS assay to test for compound auto fluorescence at 460 nm (blue) in HEK293 cell free culture (AID 720681). Further: potency means the concentration at half of the fitted maximal effect. The procedure, abridged:
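Blue fluorescence (Ex 405/Em 460 nm, triamterene-equivalent) was read immediately after pin transfer of compound or DMSO into medium (DMEM, 10% FBS) without cells.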

The nature of test [3]: qHTS assay to test for compound auto fluorescence at 535 nm (green) in HEK293 cell free culture (AID 720682). Further: potency means the concentration at half of the fitted maximal effect. The procedure, abridged: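 Measurement is a direct plate read of green fluorescence (485 nm in, 535 nm out) after compound addition to serum-supplemented DMEM lacking cells, with fluorescein used to express intensities.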
A short description of test [4]: qHTS assay to test for compound auto fluorescence at 590 nm (red) in HEK293 cell free culture (AID 720683). Further: on the % scale 0 is the no-effect control and ±100 the full control effect. The procedure, abridged: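 Red-channel autofluorescence of compounds in culture medium (DMEM, 10% FBS), no cells, measured at 540/590 nm. Rose Bengal sodium is the reference fluorophore for equivalence.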
Test [5] is described as follows: qHTS assay to test for compound auto fluorescence at 590 nm (red) in HepG2 cell free culture (AID 720684). Further: on the % scale 0 is the no-effect control and ±100 the full control effect. The method in brief:
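Cell-free; medium MEM + 10% FBS; compound or DMSO added by pintool; read Ex 540/Em 590 nm; Rose Bengal sodium as red reference fluorophore.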

Test [6] is described as follows: qHTS assay to test for compound auto fluorescence at 460 nm (blue) in HepG2 cell free culture (AID 720685). Further: potency means the concentration at half of the fitted maximal effect. The method in brief:
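Cell-free plates of MEM plus 10% FBS received 23 nL compound or DMSO vehicle; blue-channel (405/460 nm) intensity scored against triamterene as reference fluorophore.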

Test [7] in a line: qHTS assay to test for compound auto fluorescence at 535 nm (green) in HepG2 cell free culture (AID 720686). Further: potency means the concentration at half of the fitted maximal effect.
Test [8] can be described thus: qHTS assay to identify small molecule antagonists of the glucocorticoid receptor (GR) signaling pathway - cell viability counter screen (AID 720693). Further: nearly all actives have a fitted effect of over 55% in size. Further: potency means the concentration at half of the fitted maximal effect.
Test [9] is described as follows: qHTS assay for identifying genotoxic compounds that show differential cytotoxicity against isogenic chicken DT40 cell lines with known DNA damage response pathways - Rev3 mutant cell line (AID 743014). Further: nearly all actives have a fitted effect of over 55% in size. Further: potency means the concentration at half of the fitted maximal effect.
Test [10] is described as follows: qHTS assay for identifying genotoxic compounds that show differential cytotoxicity against isogenic chicken DT40 cell lines with known DNA damage response pathways - Rad54/Ku70 mutant cell line (AID 743015). Further: nearly all actives have a fitted effect of over 60% in size. Further: potency means the concentration at half of the fitted maximal effect.
The nature of test [11]: qHTS assay to identify small molecule antagonists of the androgen receptor (AR) signaling pathway - cell viability counter screen (AID 743033; further: nearly all actives have a fitted effect of over 45% in size; further: potency means the concentration at half of the fitted maximal effect).
Test [12] is described as follows: qHTS assay to identify small molecule antagonists of the androgen receptor (AR) signaling pathway using the MDA cell line - cell viability counter screen (AID 743041; further: nearly all actives have a fitted effect of over 45% in size; further: potency means the concentration at half of the fitted maximal effect). The method in brief: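 Viability read by CellTiter-Fluor fluorescence in the same wells as the antagonist screen, added after 15.5 h of a 16 h, 37C exposure. Human breast carcinoma MDA-kb2 AR-luc cells, compounds co-dosed with agonist R1881.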

Test [13] can be described thus: qHTS assay for identifying genotoxic compounds that show differential cytotoxicity against isogenic chicken DT40 cell lines with known DNA damage response pathways - wild type cell line (AID 743012). Further: potency means the concentration at half of the fitted maximal effect; nearly all actives have a fitted effect of over 60% in size. The method in brief:
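CellTiter-Glo luminescence readout of viability in wild type DT40 cells after 40 h compound exposure at 37 C/5% CO2; 300 cells/well; reagent incubated 30 min at room temperature before reading.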

Test [14] concerns the target Androgen receptor (Homo sapiens) (UniProt P10275). In words: qHTS assay to identify small molecule antagonists of the androgen receptor (AR) signaling pathway using the MDA cell line (AID 743042; further: nearly all actives have a fitted effect of over 55% in size; further: potency means the concentration at half of the fitted maximal effect). The procedure, abridged: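 Antagonist mode: compounds plus R1881 agonist added to MDA-kb2 AR-luc cells, incubated 16 h at 37C. Luciferase reporter luminescence quantified, with multiplexed CellTiter-Fluor readout for cell viability.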

Test [15] addresses Glucocorticoid receptor (Homo sapiens) (UniProt P04150). Nature of the test: qHTS assay to identify small molecule agonists of the glucocorticoid receptor (GR) signaling pathway (AID 720691; active means well fitted activation curve with a large enough effect in the signal ratio in the repeat runs, not every such curve was filed as active; the % refers to the signal ratio; further: on the % scale 0 is the no-effect control and ±100 the full control effect). The following applies: GR-bla HeLa, beta-lactamase reporter ratio, 18 h; activation: at 62.4 µM (top of the series). The method in brief: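 HeLa GR-bla reporter line; cells pre-incubated 4 h, compound in DMSO 18 h at 37 C; LiveBLAzer B/G FRET substrate 2 h RT; fluorescence intensity read-out.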

For test [16] the target is unchanged. In words: qHTS assay to identify small molecule antagonists of the glucocorticoid receptor (GR) signaling pathway (AID 720692; active means well fitted inhibition curve with a large enough effect in the signal ratio in the repeat runs, not every such curve was filed as active; the % refers to the signal ratio; further: potency means the concentration at half of the fitted maximal effect). The procedure, abridged: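 Read-out: beta-lactamase FRET substrate fluorescence, 2 h at room temperature, in HeLa cells stably carrying a GRE-driven bla reporter. Compounds were co-incubated with 5 nM dexamethasone agonist (final) for 18 h at 37 C.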

The nature of test [17]: qHTS assay to test for compound auto fluorescence at 460 nm (blue) in HepG2 cells (AID 720687). Further: potency means the concentration at half of the fitted maximal effect. The procedure, abridged: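 Blue-channel autofluorescence (Ex/Em 405/460 nm, triamterene-equivalent) was measured after 1 hr compound exposure at 37 C, 5% CO2. Cells were HepG2, plated overnight at 37 C in MEM plus 10% FBS.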
For test [18], the target named is Androgen receptor (Homo sapiens) (UniProt P10275). In words: qHTS assay to identify small molecule antagonists of the androgen receptor (AR) signaling pathway (AID 743035; active means well fitted inhibition curve with a large enough effect in the signal ratio in the repeat runs, not every such curve was filed as active; the % refers to the signal ratio; further: on the % scale 0 is the no-effect control and ±100 the full control effect). The method in brief: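 AR-bla HEK293 reporter cells; 4 h settle at 37C/5% CO2; compound + R1881 agonist, 16 h at 37C; LiveBLAzer B/G FRET substrate 2 h RT; fluorescence intensity read. qHTS format.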

The target is the same in test [19]. In words: qHTS assay to identify small molecule agonists of the androgen receptor (AR) signaling pathway (AID 743036; active means well fitted activation curve with a large enough effect in the signal ratio in the repeat runs, with a control signal flat, not every such curve was filed as active; the % refers to the signal ratio; further: on the % scale 0 is the no-effect control and ±100 the full control effect). The method in brief:
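Beta-lactamase under UAS control, stably integrated in HEK293 GripTite cells, reports receptor activation. After 16 h compound treatment, cells received FRET substrate for 2 h at room temperature before fluorescence reading.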
Tags describe the fitted curve by direction and shape or compound fluorescence and quenching.

Glucocorticoid receptor (Homo sapiens), sequence (P04150 whole entry, looked up): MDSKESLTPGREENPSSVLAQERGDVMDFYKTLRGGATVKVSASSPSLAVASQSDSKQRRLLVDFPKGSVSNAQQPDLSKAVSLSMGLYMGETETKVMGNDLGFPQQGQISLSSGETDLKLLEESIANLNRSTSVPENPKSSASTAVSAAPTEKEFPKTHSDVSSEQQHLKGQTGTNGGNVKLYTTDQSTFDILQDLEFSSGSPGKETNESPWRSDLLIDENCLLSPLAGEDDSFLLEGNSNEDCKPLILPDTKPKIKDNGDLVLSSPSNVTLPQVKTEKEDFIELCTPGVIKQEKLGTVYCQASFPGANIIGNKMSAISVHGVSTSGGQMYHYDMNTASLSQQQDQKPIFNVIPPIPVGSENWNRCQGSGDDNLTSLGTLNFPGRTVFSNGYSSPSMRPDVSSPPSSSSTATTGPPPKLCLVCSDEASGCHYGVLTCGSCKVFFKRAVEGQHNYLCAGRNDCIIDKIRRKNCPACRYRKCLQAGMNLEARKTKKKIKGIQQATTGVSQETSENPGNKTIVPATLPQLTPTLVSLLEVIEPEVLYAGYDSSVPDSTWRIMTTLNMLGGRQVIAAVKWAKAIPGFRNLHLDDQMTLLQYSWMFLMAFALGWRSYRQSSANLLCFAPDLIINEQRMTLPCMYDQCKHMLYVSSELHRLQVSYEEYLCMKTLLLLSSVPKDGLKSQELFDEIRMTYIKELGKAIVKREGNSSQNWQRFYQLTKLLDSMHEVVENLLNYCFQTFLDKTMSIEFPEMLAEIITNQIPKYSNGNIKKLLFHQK
Androgen receptor (Homo sapiens), sequence (P10275 whole entry, looked up): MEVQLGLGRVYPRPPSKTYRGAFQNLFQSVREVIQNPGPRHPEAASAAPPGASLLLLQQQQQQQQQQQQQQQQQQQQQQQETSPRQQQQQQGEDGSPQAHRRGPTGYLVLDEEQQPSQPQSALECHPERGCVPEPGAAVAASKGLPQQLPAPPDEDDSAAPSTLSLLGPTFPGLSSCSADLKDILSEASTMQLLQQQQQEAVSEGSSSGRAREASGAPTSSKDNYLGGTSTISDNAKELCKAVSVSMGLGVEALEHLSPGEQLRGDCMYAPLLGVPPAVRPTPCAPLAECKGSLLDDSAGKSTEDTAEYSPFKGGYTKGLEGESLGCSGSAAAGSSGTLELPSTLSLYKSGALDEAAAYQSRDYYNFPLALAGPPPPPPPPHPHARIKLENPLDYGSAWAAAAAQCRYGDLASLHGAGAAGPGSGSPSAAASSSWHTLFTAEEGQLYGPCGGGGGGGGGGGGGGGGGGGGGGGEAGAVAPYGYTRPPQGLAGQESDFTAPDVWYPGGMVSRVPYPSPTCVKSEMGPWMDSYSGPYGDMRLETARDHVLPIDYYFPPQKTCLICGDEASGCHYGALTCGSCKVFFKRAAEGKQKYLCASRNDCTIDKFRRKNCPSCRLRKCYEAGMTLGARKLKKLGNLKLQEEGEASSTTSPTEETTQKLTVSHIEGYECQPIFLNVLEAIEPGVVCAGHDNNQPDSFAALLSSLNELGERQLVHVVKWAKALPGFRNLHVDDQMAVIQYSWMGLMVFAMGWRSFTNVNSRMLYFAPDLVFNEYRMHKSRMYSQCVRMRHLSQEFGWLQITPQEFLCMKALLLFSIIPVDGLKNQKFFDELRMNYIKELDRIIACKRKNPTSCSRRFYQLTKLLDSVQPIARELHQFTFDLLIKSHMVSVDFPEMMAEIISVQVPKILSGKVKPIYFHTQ

For `Cc1cccc(C)c1NC(=O)CN1CCN(CCCC(c2ccc(F)cc2)c2ccc(F)cc2)CC1`, in test [1], the fluorescence, % of fluorescein is 0.0034% [at 18.6 µM]. In addition, the fluorescence, % of fluorescent control in test [2] was -0.178% [at 18.6 µM]; in [4] it was -0.297% [at 18.6 µM]; in test [6], -0.0263% [at 18.6 µM]. Further, the activity change in test [3] is 0.0074% [at 18.6 µM, active compounds read high]. Also, the fluorescence, % of Rose Bengal in test [5] was -0.0617% [at 18.6 µM]. Besides, in [7], the fluorescence, % of fluorescein control was 0.0052% [at 18.6 µM]. Further, the Potency result in [8], in test [11] and in [12] was “inactive” throughout. Further, the figures for the Potency in test [9] and in test [10] were 5.69 µM (active) and 7.17 µM (active), respectively.

`CCN=C1C=CC(=C(c2ccc(N(CC)CC)cc2)c2ccc(N(CC)CC)cc2)c2ccccc21`: the Potency result in test [1], in test [2], in test [3], in test [4], in test [5] and in test [6] was “inactive” each time. The Potency result in test [7] was “inactive”. Besides, the Potency in test [8] was 24.4 µM (active); in test [13], 0.0192 µM (active); in [9], 0.0305 µM (active); in test [10], 0.0192 µM (active); in test [11], 0.0434 µM (active); in test [12] it was 0.121 µM (active). The Potency in test [14] is 0.043 µM (active).

For `O=C(O)CC(=O)O`, the Potency entry in test [1], in test [2], in test [3], in [4], in test [5] and in test [6] was “inactive” throughout. Besides, the Potency result in test [7], in [15], in test [8], in [9], in test [10] and in test [11] was “inactive” throughout. Also, the Potency result in [12] is “inactive”.

For `COc1cc(C(C)C)c2c(c1)S(=O)(=O)N(COc1cc(=O)n3cccc(OCCN4CCCCC4)c3n1)C2=O`, in test [1], the fluorescence, % of fluorescein was -0.188% [at 18.6 µM]. Further, the fluorescence, % of fluorescent control is -0.0582% [at 18.6 µM] in test [2], 0.355% [at 18.6 µM] in test [4] and -0.155% [at 18.6 µM] in test [6]. For the same molecule, in [3], the activity change is -0.182% [at 18.6 µM, active compounds read high]. In test [5], the fluorescence, % of Rose Bengal is -0.164% [at 18.6 µM]. Further, the fluorescence, % of fluorescein control in [7] was -0.0973% [at 18.6 µM]. In addition, the Potency in test [16] was 10.4 µM (active); in test [13] it was 13 µM (active); in test [9], 16.4 µM (active); in test [10], 13 µM (active). Moreover, the Potency result in [8] and in test [12] was “inactive” each time.

Take `COC(=O)NCCC[Si](OC)(OC)OC`: the Potency result in [1], in [2], in test [3], in test [4], in [5] and in test [6] was “inactive” in each case. Besides, the Potency entry in test [7], in [8], in test [11] and in test [12] was “inactive” throughout. Also, the results for the Potency in test [13] and in test [9] were 61.1 µM (active) and 68.6 µM (active), respectively.

In the case of `C[n+]1c2cc(N)ccc2cc2ccc(N)cc21` (tested in a mixture with another compound), the Potency in test [1] was 12.6 µM [fluorescent] (active); in [2] it was 11.2 µM (active); in test [3] it was 12.6 µM [fluorescent] (active); in test [6] it was 11.2 µM [fluorescent] (active); in test [7] it was 12.6 µM [fluorescent] (active); in test [17], 14.1 µM [fluorescent] (active). In addition, the results for the Potency in test [9] and in test [10] were 1.68 µM (active) and 2.66 µM (active), respectively. In addition, the Potency entry in [4] and in [5] was “inactive” in each case.

Turning to `c1ccc(Sc2ccccc2)cc1`, the Potency entry in test [1], in [2], in test [3], in [4], in [5] and in test [6] was “inactive” throughout. In addition, the Potency result in test [7], in [17], in test [8], in [18], in [12] and in [14] was “inactive” throughout. In addition, the Potency in test [9] is 68.6 µM (active). The molecule was called inactive in test [19].

Regarding `CCOC(=O)N1CCC(=C2c3ccc(Cl)cc3CCc3cccnc32)CC1`, the Potency entry in test [1], in [2], in [3], in test [4], in test [5] and in test [6] was “inactive” in each case. Also, the Potency entry in test [7] and in [15] was “inactive” each time. Also, the Potency was 7.5 µM (active) and 9.69 µM (active) in [9]; 9.44 µM (active) and 10.9 µM (active) in [10]; 17.4 µM (active) in [11].
